The list is not random: actives were taken first. Their share in the collection is about 2.3%.
Coupling enz: inhibits coupling enzyme system, counter-screen for aldolase hits | coupling enzyme system counterscreen, AmpLite Red fluorescence | AID 2472 | activity change, negative = inhibition, % at 58.2 µM, hits read low | 290,000 compounds, 0.67% hits; in the data active = activity change below about -30%
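Counterscreen lacking aldolase: glyceraldehyde-3-phosphate coupling-enzyme reagent preincubated 10 min at RT with compound (at 57.5 uM final), then substrate/coupling system with AmpLite Red added; fluorescence read at 525/598 nm after 20 min RT.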
USP1-UAF1 inh: USP1/UAF1 (human) deubiquitinase inhibition; AID 743255; O94782; Potency, µM (doses to about 57.1 µM), without a hit: at the highest dose activity change, negative = inhibition, hits mostly inhibitors; 390,000 compounds, 0.23% hits; recombinant USP1/UAF1, Ub-Rhodamine cleavage fluorescence; note: potency is the fitted concentration of half-maximal effect; nearly all actives have a fitted effect of over 60% in size
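1 nM enzyme complex + cpd, 15 min RT; start with Ub-Rho 150nM final; kinetic fluorescence ex 480/em 540, 6 reads q60 s. Buffer 50mM HEPES pH 7.8, 0.5mM EDTA, 0.1 mg/ml BSA, 1mM TCEP, 0.01% Tween-20.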
Tau fluor cs: counter-screen for tau fibril formation inhibitors; 280,000 compounds, 0.93% hits; tau K18 P301L Alexa594 fluorescence, heparin fibrillization; Potency, µM (top dose mostly 57.7 µM), for the others: at the highest dose activity change, negative = decrease; note: potency is the fitted concentration of half-maximal effect; nearly all actives have a fitted effect of over 55% in size
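Human tau K18 P301L (15 uM unlabeled, 0.24 uM Alexa 594-labeled) in 100 mM sodium acetate pH 7 with 20 uM heparin, 6 hr at 37 C. ThT 30 uM added, 1 hr ambient; Alexa 594 FP and total fluorescence read at 555/632 nm.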
Tau fibril ThT: inhibitors of human tau fibril formation, thioflavin T binding | P10636 | recombinant tau K18 P301L, heparin-induced fibrillization, ThT fluorescence | Potency, µM (titrated, usually from 57.4 µM), for inactives: at the top dose activity, negative = inhibition, actives largely listed as inhibitors | 270,000 compounds, 2.1% hits; note: potency is the fitted concentration of half-maximal effect; nearly all actives have a fitted effect of over 55% in size
Target sequence (P10636 561-689 P618L limits assumed): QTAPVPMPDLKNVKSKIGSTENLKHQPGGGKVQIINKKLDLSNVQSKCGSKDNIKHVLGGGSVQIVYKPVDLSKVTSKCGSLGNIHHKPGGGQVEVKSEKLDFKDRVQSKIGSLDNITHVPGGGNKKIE
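Fibril formation assay: tau K18 P301L at 15 uM with trace Alexa 594 label, heparin inducer 20 uM, pH 7 sodium acetate buffer, 37 C for 6 hr; endpoint ThT signal.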
Tau fibril FP: inhibitors of human tau fibril formation | P10636 | K18 P301L tau heparin fibrillization, Alexa594 FP, 6 h | Potency, µM (doses to about 57.7 µM), for inactives: top-dose activity, negative = inhibition, actives largely listed as inhibitors | 280,000 compounds, 0.39% hits | AID 1468; note: potency is the fitted concentration of half-maximal effect; nearly all actives have a fitted effect of over 55% in size
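Human tau K18 […] P301L fragment, 15 uM unlabeled plus 0.24 uM Alexa 594-labeled tau (final), with compound and 20 uM heparin in 100 mM sodium acetate pH 7; 6 hr at 37 C, then Alexa 594 FP read.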
Starred values were filed as active, the others as inactive; ? = inconclusive; · = not tested or not shown; [ ] = remark or other dose. Unless noted, calls come from the whole dose curve; as a rule, active = well fitted curve in the direction sought with a large enough effect; inconclusive = small, poorly fitted or top-dose-only effect, or another doubt; inactive = no such curve, though single readings can be large; an effect the other way counts as inactive or inconclusive. % is set by controls: 0 for no effect and ±100 for the full control effect.

SMILES	Coupling enz	USP1-UAF1 inh	Tau fluor cs	Tau fibril ThT	Tau fibril FP
Cn1cnnc1SCC(=O)Nc1sc2c(c1C#N)CCCCC2	-42*	-22%	-6%	-11%	4%
CC(=O)N1CCN(c2ccc(NC(=O)c3ccc(N4CCCC4)c([N+](=O)[O-])c3)cc2Cl)CC1	-1	-16%	?	4µM*	-6%
O=C(Nc1nc(=O)[nH]s1)c1ccccc1	1	-10%	-5%	-9%	-5%
CCOCCCNC(=O)/C(C#N)=C/c1ccc([N+](=O)[O-])o1	-4	-5%	-28%	14µM*	?
N#CCC(=O)Nc1ccc(C(=O)OCC(=O)Nc2ccccc2Sc2ccccc2)cc1	-1	-14%	?	-15%	28µM*
Cc1c(Br)c(O)c(Br)c2sc(=O)oc12	5	-8%	?	11µM*	?
COc1cc(/C=C/C(=O)C2C(=O)C=C(C)OC2=O)cc(OC)c1O (centres undefined)	-7	-3%	-24%	?	-7%
CC(C(=O)OCC(=O)c1cccc([N+](=O)[O-])c1)N1C(=O)C2C3C=CC(C3)C2C1=O (centres undefined)	2	-13%	·	·	·
CCOc1ccc(CCNC(=O)c2cnc3c(-c4ccc(F)cc4)c(C)nn3c2C)cc1	·	-32%	-2%	-14%	-5%
O=C(/C=C/c1ccccc1)Nc1sc2c(c1C(=O)O)CCC2	-13	-23%	?	10µM*	-2%
CC1CCCCN1C(=O)Cn1cc(C=O)c2ccccc21 (centres undefined)	-2	-10%	4%	3%	3%
CCN1C(=O)/C(=C/c2ccc(N3CCCC3)cc2)NC1=S	1	-5%	?	11µM*	?
CCCCn1nnnc1SCC(=O)Nc1sc2c(c1C#N)CCCC2	3	-12%	-16%	?	6%
Cc1ccc(OCC(=O)N/N=C\c2ccc(C)o2)c(C)c1	1	-19%	-10%	-11%	8%
CS(=O)(=O)c1ccc(C(=O)OCC(=O)Nc2cccnc2Cl)cc1[N+](=O)[O-]	·	-22%	·	·	·
CCOC(=O)c1ccc(NC(=O)CC2C(=O)N(c3ccc(F)cc3)C(=O)N2Cc2ccc3c(c2)OCO3)cc1 (centres undefined)	·	-26%	?	0%	?
S=C(NCc1cccs1)Nc1cc(Cl)cc(Cl)c1	1	-27%	?	-2%	18µM*
O=c1c(-c2ccc(Cl)cc2)nc2cnc(N3CCOCC3)nc2n1CCc1ccccc1	1	·	·	·	·
Cc1[nH]c2ccccc2c1/C=C/C(=O)c1ccccc1	0	-23%	18µM*[quencher]	?	4%
Cc1ncsc1C(=O)N1N=C2/C(=C/c3ccccc3)CCCC2C1c1ccccc1 (centres undefined)	0	?	-3%	-12%	-2%
Cc1ccc(N=Nc2c(N)n[nH]c2N)cc1	0	-15%	·	·	·
Cc1ccc(N=C2NC(=O)/C(=C/c3cccn3C)S2)c(C)c1	-2	-2%	-3%	?	10%
CCc1ccc(NCc2cc3cc4c(cc3n(CC(=O)Nc3ccc(OC)cc3)c2=O)OCO4)cc1	·	-20%	?	-1%	?
COc1ccc(CCNS(=O)(=O)c2ccc(N3CCCCS3(=O)=O)cc2)cc1OC	·	-10%	-3%	5%	0%
Cc1cccc(NS(=O)(=O)c2ccc3nc(-c4ccccc4)[nH]c3c2)c1C	2	-1%	-16%	17%	?
SMILES	Coupling enz	USP1-UAF1 inh	Tau fluor cs	Tau fibril ThT	Tau fibril FP
COc1ccc(N=Nc2ccc(O)c3ncccc23)cc1	-3	-9%	-26%	1.4µM*	?
Cc1nn(-c2ccccc2)c2c1C1(C(=O)N3c4c(cccc41)C(C)CC3(C)C)C(C#N)=C(N)O2 (centres undefined)	-59*	-23%	?	?	?
CCCCNc1cc(C)nc(NCc2ccccc2)n1	0	0%	-21%	-11%	-3%
O=C(Nc1nc2c(s1)CCCC2)Oc1ccccc1	0	-15%	1%	-9%	0%
O=C1C2=CC[C@H]3C(=O)N(C[C@@H]4CCCO4)C(=O)[C@@H]3[C@@H]2[C@H](O)[C@@H]2O[C@H]12	-1	·	-30%[11.6 µM]	3.2µM*	?
O=C(N/N=C/c1cccc([N+](=O)[O-])c1)C1COc2ccccc2O1 (centres undefined)	-1	0%	-11%	-9%	2%
COc1cccc(CNC(=O)Cn2cc3c(n2)-c2c(oc(C(=O)N4CCOCC4)c2C)CC3)c1	·	-23%	-4%	-3%	-4%
CC(=O)Nc1ccc(Nc2nc(C)c([N+](=O)[O-])c(Nc3ccccc3)n2)cc1	3	-21%	?	8.9µM*	18%
O=C(N/N=C/c1ccc(-c2ccccc2[N+](=O)[O-])o1)[C@H]1C[C@@H]1c1ccccc1	-44*	?	?	4.5µM*	?
COc1cc2nc(NCc3ccccc3Cl)n3nc(-c4cccnc4)nc3c2cc1OC	·	23%	-15%	-10%	5%
Cc1nn(-c2ccccn2)c2c1-c1nc(N)ncc1CC2	-47*	-19%	-5%	-5%	-10%
Cc1ccc2c(c1)CCCN2CC(=O)Nc1cccc(S(=O)(=O)N2CCCC2)c1	·	-21%	·	·	·
CC(=Nc1ccccc1O)c1sc2ccccc2c1O	-7	?	28µM*[quencher]	5µM*	18%
NC(Cc1c[nH]c2ccccc12)C(=O)NCC(=O)O (centres undefined)	3	·	-12%	-6%	-1%
CC(C)(C=O)C1=CC(=O)c2ccccc2C1=O	-63*	?	?	8.9µM*	?
COc1ccc(N2CCC(CNC(=S)Nc3cccc(OC)c3)C2)cc1 (centres undefined)	-4	·	11µM*[quencher]	?	13%
C=C1C2CC[C@]3(CCC4[C@@]5(C)CCC[C@@]4(CN(CCO)C5)[C@@H]3C2)[C@@H]1O (some centres undefined)	0	·	-3%	-10%	0%
CC(/C=C/c1ccco1)=N\NC(=O)CNc1ccc2ccccc2c1	-7	-16%	?	7.9µM*	9%
Cc1ccc(C(=O)ONc2ccc(N=NC(=O)c3ccccc3O)cc2)cc1	-15	2%	?	2.2µM*	-3%
Cc1cc(N2CCOCC2)nc2ccc(NC(=S)NCc3ccc4c(c3)OCO4)cc12	1	-22%	14µM*[quencher]	?	?
COc1ccc(C)cc1NC(=O)CN1C(=O)COc2ccc(C)cc21	0	2%	·	·	·
CC(C)(C)c1ccc(CN(Cc2ccco2)c2cnc(S(C)(=O)=O)nc2C(=O)Nc2ccc(F)cc2)cc1	·	-10%	-9%	1%	-13%
Oc1ccc(-c2nc3ncccn3c2Nc2ccc3c(c2)OCCO3)cc1	7	-7%	25µM*[quencher]	?	12%
O=[N+]([O-])c1cccnc1N1CCC(c2cc(-c3ccc(Cl)cc3Cl)n[nH]2)CC1	-1	-16%	?	13µM*	-9%

High-throughput results (PubChem)
